This note sets out measurements from PubChem BioAssay.

Structures are written as SMILES. Calls of active or inactive are those of the source.

Experiment [1] relates to Plasmodium falciparum Sir2 (PF13_0152, Sir2A). Kind of experiment: pfSir2 binders on small-molecule microarrays, primary screen, biochemical, small-molecule microarray, 635 nm fluorescence (AID 1098).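 Note: score merges spot fluorescence intensity with its signal-to-noise ratio.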 The following applies: small-molecule microarray binding, fluorescence 635 nm; higher = more signal.
A short description of experiment [2]: small-molecule microarray binders of probe aDKK1, primary screen, biochemical, biotinylated probe, 635/667 nm fluorescence (AID 1099).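 Note: score merges 667nm spot fluorescence with signal to noise across triplicate slides; reference of the scale not given here.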 The following applies: higher = more signal.
Experiment [3] can be described thus: small-molecule microarray binders of probe aCHRDL2, primary screen, biochemical, biotinylated probe, 635/667 nm fluorescence (AID 1100). The conditions noted are these: higher = more signal.
Experiment [4] is described as follows: splicing luciferase reporter signal modulators, primary screen, spliceosome inhibition project, cell-based, HEK293, splice +/- reporter (AID 1101).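 Note: HEK293 cells carrying a splicing-competent luciferase reporter gene; test concentration not given here.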 The conditions noted are these: luminescence, 24 h, higher = more signal, called active from +8 up or from −8 down. Background: In a reporter assay the amount or activity of a reporter protein is the signal.
Experiment [5] deals with Fibroblast growth factor 10 (Homo sapiens) (UniProt O15520). Kind of experiment: FGF10 binders on small-molecule microarrays, primary screen, biochemical, small-molecule microarray, 635 nm fluorescence (AID 1102). The following applies: FGF10 binding, fluorescence 635 nm, higher = more signal.
Fibroblast growth factor 10 (Homo sapiens), sequence (O15520 whole entry, looked up): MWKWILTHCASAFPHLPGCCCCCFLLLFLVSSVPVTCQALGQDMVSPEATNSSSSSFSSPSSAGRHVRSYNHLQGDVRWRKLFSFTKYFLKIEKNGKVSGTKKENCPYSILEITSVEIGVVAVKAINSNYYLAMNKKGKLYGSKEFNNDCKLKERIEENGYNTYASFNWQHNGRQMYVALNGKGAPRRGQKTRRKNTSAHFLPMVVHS
Experiment [6] has as its system glycogen synthase kinase-3 (GSK3A per assay name; protocol says GSK3B). Kind of experiment: GSK3 binders on small-molecule microarrays, primary screen, biochemical, small-molecule microarray, 635 nm fluorescence, GSK3A (AID 1103). Note: the record names both GSK3A and GSK3B. The following applies: small-molecule microarray binding, fluorescence 635 nm; higher = more signal.
Experiment [7] concerns the target Epidermal growth factor receptor (Homo sapiens) (UniProt P00533). Kind of experiment: EGFR binders on small-molecule microarrays, primary screen, biochemical, small-molecule microarray, 635 nm fluorescence (AID 1104).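 Note: score merges 667 nm emission intensity with spot signal to noise over triplicate slides.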 The conditions noted are these: EGFR binding, higher = more signal.
Experiment [8] addresses Follistatin-related protein 3 (Homo sapiens) (UniProt O95633). Kind of experiment: FSTL3 binders on small-molecule microarrays, primary screen, biochemical, small-molecule microarray, 635 nm fluorescence (AID 1105).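 Note: score merges emission near 667 nm and signal to noise per printed spot across three slides.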 The following applies: FSTL3 binding, higher = more signal.
Experiment [9] has as its target Dickkopf-related protein 1 (Homo sapiens) (UniProt O94907). Kind of experiment: DKK1 binders on small-molecule microarrays, primary screen, biochemical, small-molecule microarray, 635 nm fluorescence scan (AID 1106).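 Note: score merges emission near 667 nm with signal to noise over three replicate slides.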 The following applies: DKK1 binding, higher = more signal.
Experiment [10] concerns Inhibin beta A chain (activin A). Kind of experiment: INHBA (activin A) binders on microarrays, primary screen, biochemical, small-molecule microarray, 635 nm fluorescence scan (AID 1107).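 Note: mouse activin A protein probed at 4.33 µg/mL on printed slides; score merges bound-protein fluorescence near 667 nm with spot signal-to-noise.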 The following applies: small-molecule microarray binding, higher = more signal.

Epidermal growth factor receptor (Homo sapiens), sequence (P00533 whole entry, looked up): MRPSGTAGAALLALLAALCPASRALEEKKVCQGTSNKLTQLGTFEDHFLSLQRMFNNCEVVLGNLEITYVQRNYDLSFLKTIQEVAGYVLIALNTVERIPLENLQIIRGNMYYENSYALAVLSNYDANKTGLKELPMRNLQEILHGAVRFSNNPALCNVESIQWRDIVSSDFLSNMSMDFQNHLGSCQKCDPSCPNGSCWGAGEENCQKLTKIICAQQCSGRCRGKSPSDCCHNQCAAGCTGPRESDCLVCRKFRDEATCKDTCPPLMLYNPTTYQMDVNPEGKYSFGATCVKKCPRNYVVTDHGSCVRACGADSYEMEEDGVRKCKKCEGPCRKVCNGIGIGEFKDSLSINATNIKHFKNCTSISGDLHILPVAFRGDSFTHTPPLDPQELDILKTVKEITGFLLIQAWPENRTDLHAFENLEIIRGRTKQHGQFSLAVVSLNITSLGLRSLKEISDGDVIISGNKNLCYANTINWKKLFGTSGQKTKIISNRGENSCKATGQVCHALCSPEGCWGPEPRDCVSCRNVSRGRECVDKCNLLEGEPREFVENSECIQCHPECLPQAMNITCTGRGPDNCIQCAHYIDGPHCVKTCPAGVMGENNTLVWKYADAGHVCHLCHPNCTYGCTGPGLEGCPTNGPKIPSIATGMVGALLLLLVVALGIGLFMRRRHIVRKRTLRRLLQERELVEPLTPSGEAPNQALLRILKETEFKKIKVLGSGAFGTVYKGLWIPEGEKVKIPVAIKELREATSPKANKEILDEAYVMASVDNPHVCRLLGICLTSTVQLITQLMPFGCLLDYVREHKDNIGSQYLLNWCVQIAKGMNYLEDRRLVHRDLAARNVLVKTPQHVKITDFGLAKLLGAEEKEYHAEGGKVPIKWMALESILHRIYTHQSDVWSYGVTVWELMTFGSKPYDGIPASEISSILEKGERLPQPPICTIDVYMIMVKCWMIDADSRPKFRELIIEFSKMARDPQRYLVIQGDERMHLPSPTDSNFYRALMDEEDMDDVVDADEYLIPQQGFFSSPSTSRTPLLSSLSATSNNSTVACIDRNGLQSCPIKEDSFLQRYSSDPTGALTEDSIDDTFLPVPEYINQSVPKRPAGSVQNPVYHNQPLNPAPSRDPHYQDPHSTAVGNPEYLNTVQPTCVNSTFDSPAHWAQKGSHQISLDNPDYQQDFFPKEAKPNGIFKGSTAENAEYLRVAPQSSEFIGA
Dickkopf-related protein 1 (Homo sapiens), sequence (O94907 whole entry, looked up): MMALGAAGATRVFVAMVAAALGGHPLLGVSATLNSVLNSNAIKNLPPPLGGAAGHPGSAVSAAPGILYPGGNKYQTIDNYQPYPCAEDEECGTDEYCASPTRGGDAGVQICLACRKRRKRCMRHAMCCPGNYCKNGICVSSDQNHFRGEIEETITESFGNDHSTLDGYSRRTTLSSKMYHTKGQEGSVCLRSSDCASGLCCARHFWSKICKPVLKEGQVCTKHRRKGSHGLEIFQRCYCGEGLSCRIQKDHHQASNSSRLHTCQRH
Follistatin-related protein 3 (Homo sapiens), sequence (O95633 whole entry, looked up): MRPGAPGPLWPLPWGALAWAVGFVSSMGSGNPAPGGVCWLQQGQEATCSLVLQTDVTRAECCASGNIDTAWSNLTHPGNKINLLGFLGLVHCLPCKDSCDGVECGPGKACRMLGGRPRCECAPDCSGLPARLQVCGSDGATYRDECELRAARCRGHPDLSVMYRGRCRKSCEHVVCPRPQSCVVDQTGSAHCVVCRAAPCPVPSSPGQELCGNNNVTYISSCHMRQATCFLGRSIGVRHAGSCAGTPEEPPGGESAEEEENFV

`C=CCNC(=O)[C@H]1[C@@H]2C(=O)O[C@@H](c3ccccc3)[C@@H](c3ccccc3)N2[C@@H](c2ccc(OCCO)cc2)[C@]12C(=O)N(C(=O)OCCOC)c1ccc(C#CC3(O)CCCCCC3)cc12`: the composite z-score in experiment [1] was found to be 1.55; in [2], 0.456; in experiment [3] it was 0.33; in experiment [5], 1.42; in [6], 1.31; in experiment [7] it was 1.02. The results for the composite z-score in experiment [8], in experiment [9] and in [10] were 1.48, 1.23 and 1.18, respectively. In addition, the z-score in [4] was -0.569 (inactive).
Consider `CN1C(=O)C2C=CC(C(O)c3ccc(Br)cc3)N(Nc3ccccc3)C2C1=O` (stereo not given), for which the composite z-score in experiment [1] was -0.186; in [2] it was 0.528; in experiment [3], 1.03; in experiment [5], -0.583; in [6], -1.21; in [7], -1.3. The values for the composite z-score in experiment [8], in experiment [9] and in experiment [10] were -1.09, -1.49 and 1.12, respectively. Also, in experiment [4], the z-score was 1.11 (inactive).
As to `O=C(NCC(F)(F)F)[C@@H]1c2ccccc2C(=O)N(Cc2ccccc2)[C@H]1c1ccc(CO)cc1`, the composite z-score was 1.68 in experiment [1]; 0.443 in [2]; 1.05 in experiment [3]; -0.308 in [5]; -0.409 in [6]; -1.31 in experiment [7]. Besides, the composite z-score in experiment [8] is -1.12; in experiment [9] it was -1.46; in experiment [10] it was -0.296. In addition, the z-score in [4] is 0.999 (inactive).
On to `C=C(C(=O)CC[C@@H](OC(=O)c1cccnc1)c1ccc(OCCO)cc1)C(C)C`, for which the composite z-score is 0.603 in [1]; -0.312 in experiment [2]; -0.188 in experiment [3]; 0.922 in experiment [5]; 0.154 in [6]; -0.255 in experiment [7]. Also, the composite z-score in [8] amounted to 0.802; in experiment [9], 0.906; in experiment [10] it was 0.223. For the same molecule, the z-score in experiment [4] was -0.255 (inactive).
For `[N-]=[N+]=NCc1ccccc1C[C@]1(C(=O)NCCN2CCOCC2)N=C(c2ccc(OCCCO)cc2)O[C@H]1c1ccccc1CN=[N+]=[N-]`, the composite z-score in [1] is 1.5; in [2] it was 0.304; in experiment [3], 0.71; in experiment [5], 1.48; in experiment [6], 1.32; in experiment [7] it was 0.357. In addition, the composite z-score in experiment [8] is 0.535; in experiment [9] it was 0.16; in [10], 0.928. The z-score in experiment [4] is -1.27 (inactive).
Consider `CC[C@@H]1C=C(C(=O)O)[C@H](c2ccc(C(C)C)cc2)N1S(=O)(=O)c1ccc(C)cc1`, for which the composite z-score in [1] amounted to 1.25; in experiment [2], 1.1; in experiment [3], 0.86; in experiment [5], 1.08; in [6], 1.15; in experiment [7], 0.001. Further, the composite z-score was 1.18 in experiment [8], -0.172 in [9] and 0.769 in experiment [10]. Also, the z-score in experiment [4] was -0.0593 (inactive).
As to `C[C@]1(C(=O)NCC(F)(F)F)c2ccccc2C(=O)N(Cc2cc(F)cc(C(F)(F)F)c2)[C@H]1c1ccc(CO)cc1`, the composite z-score was 1.54 in experiment [1]; 1.64 in experiment [2]; 0.572 in experiment [3]; 0.257 in experiment [5]; -0.12 in experiment [6]; 0.0376 in experiment [7]. The composite z-score in experiment [8] is -0.66; in [9] it was -0.609; in experiment [10] it was -0.461. In addition, the z-score in experiment [4] was -0.633 (inactive).
For `[N-]=[N+]=NCc1ccccc1[C@@H]1OC(c2ccc(OCCCO)cc2)=N[C@]1(Cc1ccccc1)C(=O)O`, the composite z-score in [1] is 1.03; in experiment [2], 0.175; in [3], 0.917; in experiment [5], 0.661; in experiment [6], 0.294; in experiment [7], -0.321. Moreover, the composite z-score in experiment [8] was -0.086; in [9], -0.617; in [10], 1.2. For the same molecule, the z-score in [4] is -0.013 (inactive).
For `CCCCC(=C=CC[C@H](O)c1ccccc1OCCO)C[C@H](O)c1cc(Cl)cc(Cl)c1O`, the composite z-score is 1.26 in experiment [1]; 0.0947 in experiment [2]; 0.0444 in experiment [3]; 0.345 in experiment [5]; 0.24 in [6]; -0.619 in experiment [7]. Besides, the results for the composite z-score in [8], in experiment [9] and in experiment [10] were 0.179, -0.429 and 0.796, respectively. Also, the z-score in experiment [4] was 0.23 (inactive).
On to `C=C(CCCC)/C(=C/C[C@H](OC(C)=O)c1ccc(CO)o1)c1cc(C(=O)OC)ccc1OC`, for which the composite z-score was 1.43 in experiment [1]; -0.0797 in experiment [2]; -0.438 in experiment [3]; 1.25 in [5]; 0.469 in experiment [6]; -0.102 in experiment [7]. Besides, the composite z-score was 1.25 in experiment [8], 0.291 in experiment [9] and 0.638 in [10]. Further, the z-score in experiment [4] was -0.27 (inactive).
As for `Cc1ccc(S[C@]2(C(=O)NCC(F)(F)F)CC(=O)N(C3Cc4ccccc4C3)[C@@H]2c2ccc(CO)cc2I)cc1`, the composite z-score is 1.08 in experiment [1]; 0.599 in experiment [2]; 1.19 in experiment [3]; -1.02 in experiment [5]; -1.3 in experiment [6]; -1.51 in experiment [7]. The composite z-score in experiment [8] was -1; in [9], -2.11; in [10], 0.554. In experiment [4], the z-score is -0.426 (inactive).
Turning to `COC(=O)[C@@]1(Cc2ccc(F)cc2)[C@H]2c3cc(C(=O)N4CCCC4)n(Cc4ccc(Cl)c(C(F)(F)F)c4)c3C[C@H]2CN1C(=O)c1ccccc1`, the composite z-score amounted to 1.11 in experiment [1]; 2.11 in [2]; 1.58 in experiment [3]; 0.879 in experiment [5]; 0.864 in experiment [6]; 0.477 in [7]. The composite z-score was 1.18 in experiment [8], -0.652 in [9] and 0.864 in experiment [10]. Besides, the z-score in [4] is -0.767 (inactive).
For the molecule `CN1C(=O)C2C=CC(C(O)C=Cc3ccc([N+](=O)[O-])cc3)N(N3CCCCC3)C2C1=O` (stereo not given), the composite z-score was 1.38 in [1]; 1.6 in experiment [2]; 1.34 in experiment [3]; 0.928 in [5]; 1.28 in experiment [6]; 0.726 in experiment [7]. In addition, the results for the composite z-score in [8], in experiment [9] and in [10] were 1.1, 0.256 and 1.35, respectively. Moreover, the z-score in experiment [4] was 1.47 (inactive).
As to `CN1C(=O)C2C=CC(C(O)C(C)(C)C)N(Nc3ccccc3)C2C1=O` (stereo not given), the composite z-score in experiment [1] is 1.24; in experiment [2], -0.108; in experiment [3] it was 0.211; in experiment [5] it was -0.0353; in experiment [6], -0.0258; in experiment [7], -0.639. The values for the composite z-score in experiment [8], in experiment [9] and in experiment [10] were -0.543, -0.406 and 0.941, respectively. Also, the z-score in experiment [4] was 1.06 (inactive).
Consider `Cc1ccc(S(=O)(=O)N2CC(C(=O)O)=CCC2c2ccccc2)cc1` (stereo not given), for which the composite z-score in experiment [1] is 1.11; in [2], 0.133; in experiment [3], 0.696; in [5] it was -0.265; in experiment [6] it was -0.5; in [7], -0.638. Also, the results for the composite z-score in experiment [8], in [9] and in experiment [10] were -0.95, -1.6 and -0.538, respectively. Moreover, the z-score in [4] was 0.566 (inactive).
Regarding `CCOC(=O)C1=CC[C@@H](c2ccccc2)N(S(=O)(=O)c2ccc(C)cc2)[C@H]1c1ccc(C#N)cc1`, the composite z-score was 0.802 in [1]; 1.17 in [2]; 1.18 in [3]; 0.278 in [5]; 1.29 in experiment [6]; -0.18 in experiment [7]. The composite z-score was 0.272 in experiment [8], -0.972 in experiment [9] and 0.676 in experiment [10]. The z-score in experiment [4] was -0.29 (inactive).
As for `CC(C)(C)OC(=O)CC[C@@]1(C(=O)NCC(O)CO)N=C(c2ccc(OCCCO)cc2)O[C@@H]1c1ccccc1` (stereo not given in full), the composite z-score was 0.317 in experiment [1]; 0.652 in experiment [2]; 0.811 in experiment [3]; 0.989 in experiment [5]; 0.0733 in [6]; -1.19 in experiment [7]. In addition, the values for the composite z-score in [8], in experiment [9] and in [10] were -0.583, -0.693 and 0.203, respectively. In experiment [4], the z-score was -0.658 (inactive).
